Where “and” joins values, the source holds several entries; their conditions need not be identical. Identical values can stand only once. Inconclusive results are not listed. A call without a number means that no potency is given here. Calls of active or inactive are those of the source. Unless noted, calls come from the whole dose curve; as a rule, active = well fitted curve in either direction with a large enough effect (not every such curve was filed as active); inconclusive = small, poorly fitted or top-dose-only effect, or another doubt; inactive = flat fitted curve, though single readings scatter.
Experiments:
[1] = target: Cytochrome P450 1A2 (Homo sapiens) (UniProt P05177); experiment: p450-cyp1a2 (AID 410; calls by dose curve; note: potency is the fitted concentration of half-maximal effect)
Method in brief: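 Luminescent readout of luciferin formed from Luciferin-ME by human CYP1A2; data normalized against complete inhibition by 57 uM furafylline. Enzyme 20nM, substrate 100uM at Km, 100mM KPO4 buffer, 60 min reaction at room temperature.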

[2] = NFAT Signaling Pathway (AID 444); settings: Jurkat NFAT-bla M1, carbachol, beta-lactamase ratio, 5 h;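 note: carbachol stimulus at about its EC50 of 1 µM final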
Method in brief: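 Read-out: CCF4 FRET ratio (460 nm/530 nm) after 1 h RT dye loading, used for %activity and AC50 from titration series. Cells: Jurkat NFAT-β-lactamase/M1 line, treated with compound plus 1 uM carbachol for 5 h, 37 °C.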

[3] = Stat Signaling Pathway (AID 446);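 note: ME-180 cervical cancer cells given 40 pM IL-6 alongside compound; SIE-controlled beta-lactamase reporter measured as 460/530 nm FRET emission ratio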
Method in brief: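 ME-180 SIE-bla cells; overnight plating; cpd + IL-6 40 pM, 5 h, 37 C; LiveBLAzer 2.5 h RT; 460/530 nm emission ratio. Normalized to 300 pM IL-6 and 125 nM JAK inhibitor controls.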

[4] = target: Glucocorticoid receptor (Homo sapiens) (UniProt P04150); experiment: GR-GFP Redistribution (AID 450;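 active = compounds whose dose series gives a full or clear partial fitted curve of increased nuclear translocation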; note: potency is the fitted concentration of half-maximal effect); settings: U2OS GR-GFP nuclear translocation, laser cytometry, 2 h
[5] = target: Glucocorticoid receptor (Homo sapiens) (UniProt P04150); experiment: GR-EFC Redistribution (AID 451; calls by dose curve; note: potency is the fitted concentration of half-maximal effect); settings: CHO-K1 GR-EFC translocation, beta-gal luminescence, 2 h
Method in brief: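 Translocation of GR-ED fusion to nuclear EA restores b-gal, read by luminescence after 1 h room-temperature detection. Engineered CHO-K1 biosensor cells, 1,000/well, exposed 2 h at 37 C to titrations up to 46 uM final.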

[6] = target: Mitogen-activated protein kinase 10 (Mus musculus) (UniProt Q61831); experiment: JNK3 AlphaScreen Assay (AID 530);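 note: kinase came from lysate of stimulated human HepG2 cells; signal reports phosphorylation of biotinylated GST-cJun 1-79 at Ser73 with 10 µM ATP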
Method in brief: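 Compound titrations were preincubated 15 minutes at room temperature with substrate, antibody and pre-activated JNK3-containing HepG2 lysate. Reactions were started with 10 uM ATP and stopped with EDTA-containing bead buffer for AlphaScreen detection.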

[7] = qHTS Assay for Lipid Storage Modulators (AID 1519; calls by dose curve); settings: Drosophila S3 cells, BODIPY lipid droplet/cell ratio, laser cytometry, cells loaded with oleic acid
Method in brief: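 Cells seeded at 5,000 per well were treated with compounds over a concentration series and loaded with oleic acid (400 uM, as added). Lipid droplet fluorescence (488 nm excitation, 500-530 nm channel) was read by laser-scanning cytometry and normalized to 20 uM Triacsin C.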

[8] = target: ATP-dependent 6-phosphofructokinase (Trypanosoma brucei brucei) (UniProt O15648); experiment: qHTS Assay to Find Inhibitors of T. brucei phosphofructokinase: hit validation (AID 492961; active = well fitted curve in the direction sought with a large enough effect; an effect the other way counts as inactive or inconclusive;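 note: luminescence reports ADP formed as PFK phosphorylates fructose-6-phosphate with ATP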)
Method in brief: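 In this biochemical qHTS validation, titrated compounds were tested against 1.25 nM PFK with 0.1 mM ATP and 0.5 mM F6P. Percent activity came from controls lacking or containing enzyme.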

[9] = target: Luciferin 4-monooxygenase (Photinus pyralis) (UniProt P08659); experiment: Biochemical firefly luciferase enzyme assay for NPC (AID 624030; active = well fitted curve in the direction sought with a large enough effect; an effect the other way counts as inactive or inconclusive;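 note: purified P. pyralis luciferase at 10 nM with luciferin and ATP substrate; nearly all actives have a fitted effect of over 70% in size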)
Method in brief: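 Direct inhibition of firefly luciferase enzyme (10 nM final, 50 mM Tris Acetate) assessed by luminescence within 5 minutes. Percent activity scaled between DMSO and PTC124 positive control, with concentration-effect curves classified by fit quality and response.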

[10] = S16 Schwann cell PMP22 intronic element firefly luciferase assay (AID 624032; active = well fitted curve in the direction sought with a large enough effect; an effect the other way counts as inactive or inconclusive; note: nearly all actives have a fitted effect of over 30% in size)
Method in brief: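 Luciferase reporter of PMP22 intronic-element expression in stably transfected S16 rat Schwann cells, read by ONE-Glo luminescence after 24 h compound exposure at 37 C. Activity scaled between DMSO (0%) and positive-control PTC124; concentration-effect curves quality-classified.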

[11] = qHTS profiling for inhibitors of Plasmodium falciparum proliferation (AID 504749; active = well fitted curve in the direction sought with a large enough effect; an effect the other way counts as inactive or inconclusive; note: nearly all actives have a fitted effect of over 60% in size); settings: P. falciparum in erythrocytes, SYBR Green DNA, 72 h
Method in brief: (§1)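 Infected RBCs, 0.3% parasitemia/2.5% Hct final; cpd 72 h, 37 C, 5% CO2; lysis buffer with saponin/triton/SYBR Green I, o/n RT dark; FI 485/535; norm. to artemisinin (0.29 uM) and DMSO.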

[12] = system: C2A; experiment: as above; settings: P. falciparum in erythrocytes, SYBR Green DNA, 72 h; series mostly up to 28.7 µM
Method in brief: as §1

[13] = system: CP192; experiment: as above; settings: P. falciparum in erythrocytes, SYBR Green DNA, 72 h; series mostly up to 28.7 µM
Method in brief: as §1

[14] = system: CP262; experiment: as above; settings: P. falciparum in erythrocytes, SYBR Green DNA, 72 h; series mostly up to 28.7 µM
Method in brief: as §1

[15] = system: FAB9; experiment: as above; settings: P. falciparum in erythrocytes, SYBR Green DNA, 72 h; series mostly up to 28.7 µM
Method in brief: as §1

[16] = AP1 Signaling Pathway (AID 357);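 note: ME-180 reporter cells stimulated with EGF at its EC50 level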
Method in brief: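 Read-out was the 460nm/530nm emission ratio (excitation 405nm) after CCF4 loading for 2.5 hours at room temperature. Cells carried an AP-1-driven beta-lactamase reporter, were stimulated with EC50 EGF plus compound for 5 hours, and AC50 values came from titrations.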

[17] = target: 3',5'-cyclic-AMP phosphodiesterase 4B (Homo sapiens) (UniProt Q07343); experiment: qHTS Assay for Inhibitors of PDE-IV (AID 607; active = well fitted activation curve with a large enough effect in the main read-out, with a control signal flat, not every such curve was filed as active)
Method in brief: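 ACTOne HEK293 cells carry a modified cAMP-gated CNG channel and express endogenous PDE4; plated 1000 cells/well, compounds up to 22.9 uM final. Membrane-potential dye fluorescence (ex 535/em 590) was read; parental cells received 10 uM forskolin + 100 uM RO 20-1724.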

[18] = target: Cytochrome P450 3A4 (Homo sapiens) (UniProt P08684); experiment: qHTS Assay for Activators of Cytochrome P450 3A4 (AID 885; active = well fitted curve in the direction sought with a large enough effect; an effect the other way counts as inactive or inconclusive; note: nearly all actives have a fitted effect of over 65% in size)
Method in brief: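 20nM CYP3A4 + 25uM Luciferin-PPXE (=KM), 200mM KPO4; cpd 10 min RT; NADPH regen, 60 min RT; stop w/ detection buffer, 20 min; luminescence. Normalized to 57 uM ketoconazole.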

[19] = target: Ubiquitin carboxyl-terminal hydrolase 1 (Homo sapiens) (UniProt O94782); experiment: Inhibitors of USP1/UAF1: Pilot qHTS (AID 504865; active = well fitted curve in the direction sought with a large enough effect; an effect the other way counts as inactive or inconclusive;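 note: rhodamine fluorescence freed from ubiquitin-rhodamine substrate followed over time; top concentration of the series differs between compounds; nearly all actives have a fitted effect of over 35% in size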)
Method in brief: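 USP1/UAF1 complex at 1 nM preincubated 15 min at room temperature with compound, then Ub-Rho substrate added at 150 nM final. Fluorescence (480/540 nm) read kinetically in 50 mM HEPES pH 7.8, 0.5 mM EDTA, 1 mM TCEP, 0.1 mg/ml BSA, 0.01% Tween-20.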

[20] = measured here: cell count channel max response
[21] = measured here: lipid channel max response

Sequence of Ubiquitin carboxyl-terminal hydrolase 1 (Homo sapiens) (O94782 whole entry, looked up): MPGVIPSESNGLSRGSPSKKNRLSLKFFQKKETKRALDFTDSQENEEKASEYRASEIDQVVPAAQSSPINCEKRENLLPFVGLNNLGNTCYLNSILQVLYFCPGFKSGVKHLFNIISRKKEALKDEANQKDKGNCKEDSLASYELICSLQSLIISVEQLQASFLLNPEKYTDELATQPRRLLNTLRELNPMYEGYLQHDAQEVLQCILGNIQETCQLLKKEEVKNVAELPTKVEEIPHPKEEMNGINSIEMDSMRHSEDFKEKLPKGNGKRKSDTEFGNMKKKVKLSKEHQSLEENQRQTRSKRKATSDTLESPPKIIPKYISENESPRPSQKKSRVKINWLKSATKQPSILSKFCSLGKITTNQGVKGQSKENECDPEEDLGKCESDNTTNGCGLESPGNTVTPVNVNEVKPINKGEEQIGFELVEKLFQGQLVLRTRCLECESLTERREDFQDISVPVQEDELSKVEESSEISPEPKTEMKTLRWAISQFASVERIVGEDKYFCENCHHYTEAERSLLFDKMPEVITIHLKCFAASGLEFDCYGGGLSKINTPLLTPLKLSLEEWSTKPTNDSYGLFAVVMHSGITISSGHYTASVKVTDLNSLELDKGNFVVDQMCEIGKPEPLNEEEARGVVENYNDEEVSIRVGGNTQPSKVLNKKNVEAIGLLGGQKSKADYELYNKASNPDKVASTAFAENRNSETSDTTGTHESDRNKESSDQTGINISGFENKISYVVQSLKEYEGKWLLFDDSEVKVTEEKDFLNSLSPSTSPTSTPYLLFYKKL
Sequence of Cytochrome P450 1A2 (Homo sapiens) (P05177 whole entry, looked up): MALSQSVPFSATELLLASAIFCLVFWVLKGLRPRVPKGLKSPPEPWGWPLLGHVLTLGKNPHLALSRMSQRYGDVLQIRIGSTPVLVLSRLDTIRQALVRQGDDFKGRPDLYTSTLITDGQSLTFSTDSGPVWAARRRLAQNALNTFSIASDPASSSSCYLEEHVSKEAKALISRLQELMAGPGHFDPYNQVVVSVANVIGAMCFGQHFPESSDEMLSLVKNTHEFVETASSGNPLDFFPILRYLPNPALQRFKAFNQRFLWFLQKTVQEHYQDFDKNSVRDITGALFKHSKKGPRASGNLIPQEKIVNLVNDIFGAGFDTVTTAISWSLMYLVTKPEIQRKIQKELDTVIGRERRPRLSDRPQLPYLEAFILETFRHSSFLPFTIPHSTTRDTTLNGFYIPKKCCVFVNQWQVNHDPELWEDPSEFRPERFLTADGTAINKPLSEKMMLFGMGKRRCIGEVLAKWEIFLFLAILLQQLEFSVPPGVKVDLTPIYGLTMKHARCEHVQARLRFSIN
Sequence of Glucocorticoid receptor (Homo sapiens) (P04150 whole entry, looked up, the tested form may be a part): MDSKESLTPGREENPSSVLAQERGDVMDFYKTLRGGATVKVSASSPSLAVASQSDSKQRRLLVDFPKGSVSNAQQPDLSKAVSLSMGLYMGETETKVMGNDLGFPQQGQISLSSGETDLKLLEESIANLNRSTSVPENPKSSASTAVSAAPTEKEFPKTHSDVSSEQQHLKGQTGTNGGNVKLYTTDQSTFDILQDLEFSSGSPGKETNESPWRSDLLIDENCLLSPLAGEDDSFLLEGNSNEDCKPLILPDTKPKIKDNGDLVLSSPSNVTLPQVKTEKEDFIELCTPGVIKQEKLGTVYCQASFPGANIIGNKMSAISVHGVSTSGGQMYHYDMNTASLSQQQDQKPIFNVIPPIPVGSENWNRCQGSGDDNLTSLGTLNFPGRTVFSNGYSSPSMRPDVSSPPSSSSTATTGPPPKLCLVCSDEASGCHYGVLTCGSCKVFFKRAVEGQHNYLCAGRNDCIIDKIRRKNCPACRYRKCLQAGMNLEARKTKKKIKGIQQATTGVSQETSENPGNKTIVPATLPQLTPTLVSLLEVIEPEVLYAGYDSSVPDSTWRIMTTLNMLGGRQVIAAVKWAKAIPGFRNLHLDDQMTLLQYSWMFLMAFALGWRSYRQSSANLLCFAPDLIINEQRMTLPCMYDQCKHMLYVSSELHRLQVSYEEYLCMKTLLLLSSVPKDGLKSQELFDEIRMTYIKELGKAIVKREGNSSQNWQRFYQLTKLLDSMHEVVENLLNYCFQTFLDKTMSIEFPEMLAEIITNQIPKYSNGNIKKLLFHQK
Sequence of 3',5'-cyclic-AMP phosphodiesterase 4B (Homo sapiens) (Q07343 whole entry, looked up): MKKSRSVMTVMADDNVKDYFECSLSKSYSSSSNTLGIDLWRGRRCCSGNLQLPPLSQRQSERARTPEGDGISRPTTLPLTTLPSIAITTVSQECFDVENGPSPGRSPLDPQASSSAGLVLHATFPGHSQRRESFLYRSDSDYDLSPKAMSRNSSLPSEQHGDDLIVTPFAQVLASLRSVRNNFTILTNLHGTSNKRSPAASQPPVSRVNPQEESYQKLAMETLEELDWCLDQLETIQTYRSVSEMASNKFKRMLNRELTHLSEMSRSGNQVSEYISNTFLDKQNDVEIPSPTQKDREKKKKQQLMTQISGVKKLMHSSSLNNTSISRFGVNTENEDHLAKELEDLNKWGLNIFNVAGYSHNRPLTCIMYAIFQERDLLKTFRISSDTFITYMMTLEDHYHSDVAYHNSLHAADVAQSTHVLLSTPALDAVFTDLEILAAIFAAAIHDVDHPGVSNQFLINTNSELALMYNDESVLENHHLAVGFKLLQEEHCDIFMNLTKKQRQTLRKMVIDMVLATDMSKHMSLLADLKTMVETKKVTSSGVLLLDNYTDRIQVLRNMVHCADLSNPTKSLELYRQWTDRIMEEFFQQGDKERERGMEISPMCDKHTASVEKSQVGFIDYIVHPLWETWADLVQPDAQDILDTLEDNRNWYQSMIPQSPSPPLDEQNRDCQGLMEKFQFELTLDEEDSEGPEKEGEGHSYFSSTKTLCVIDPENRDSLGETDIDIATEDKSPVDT
Sequence of Cytochrome P450 3A4 (Homo sapiens) (P08684 whole entry, looked up): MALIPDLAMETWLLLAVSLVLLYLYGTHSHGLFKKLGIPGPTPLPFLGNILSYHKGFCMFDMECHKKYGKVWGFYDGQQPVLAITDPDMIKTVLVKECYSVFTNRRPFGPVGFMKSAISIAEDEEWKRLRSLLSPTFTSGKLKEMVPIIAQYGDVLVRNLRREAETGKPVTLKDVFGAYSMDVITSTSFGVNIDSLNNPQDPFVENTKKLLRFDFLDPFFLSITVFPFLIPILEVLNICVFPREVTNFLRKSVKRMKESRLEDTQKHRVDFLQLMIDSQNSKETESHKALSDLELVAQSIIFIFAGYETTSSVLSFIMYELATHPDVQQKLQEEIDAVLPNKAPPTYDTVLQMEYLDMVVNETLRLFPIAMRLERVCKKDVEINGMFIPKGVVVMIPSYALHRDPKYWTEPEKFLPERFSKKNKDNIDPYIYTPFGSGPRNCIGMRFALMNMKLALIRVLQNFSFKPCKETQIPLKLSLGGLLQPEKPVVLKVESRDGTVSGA
Sequence of ATP-dependent 6-phosphofructokinase (Trypanosoma brucei brucei) (O15648 whole entry, looked up): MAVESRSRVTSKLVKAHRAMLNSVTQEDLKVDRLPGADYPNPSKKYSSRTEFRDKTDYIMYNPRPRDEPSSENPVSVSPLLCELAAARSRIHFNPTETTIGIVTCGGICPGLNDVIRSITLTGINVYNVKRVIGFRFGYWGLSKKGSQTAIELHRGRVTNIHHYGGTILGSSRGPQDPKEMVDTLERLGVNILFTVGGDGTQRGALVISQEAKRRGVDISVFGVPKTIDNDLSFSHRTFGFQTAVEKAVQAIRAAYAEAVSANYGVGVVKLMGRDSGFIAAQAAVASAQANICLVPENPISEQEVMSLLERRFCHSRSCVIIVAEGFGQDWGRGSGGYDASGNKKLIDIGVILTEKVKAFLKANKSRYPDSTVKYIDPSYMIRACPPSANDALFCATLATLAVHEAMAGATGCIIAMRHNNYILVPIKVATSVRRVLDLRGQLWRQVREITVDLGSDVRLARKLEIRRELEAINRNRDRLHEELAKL
Sequence of Luciferin 4-monooxygenase (Photinus pyralis) (P08659 whole entry, looked up): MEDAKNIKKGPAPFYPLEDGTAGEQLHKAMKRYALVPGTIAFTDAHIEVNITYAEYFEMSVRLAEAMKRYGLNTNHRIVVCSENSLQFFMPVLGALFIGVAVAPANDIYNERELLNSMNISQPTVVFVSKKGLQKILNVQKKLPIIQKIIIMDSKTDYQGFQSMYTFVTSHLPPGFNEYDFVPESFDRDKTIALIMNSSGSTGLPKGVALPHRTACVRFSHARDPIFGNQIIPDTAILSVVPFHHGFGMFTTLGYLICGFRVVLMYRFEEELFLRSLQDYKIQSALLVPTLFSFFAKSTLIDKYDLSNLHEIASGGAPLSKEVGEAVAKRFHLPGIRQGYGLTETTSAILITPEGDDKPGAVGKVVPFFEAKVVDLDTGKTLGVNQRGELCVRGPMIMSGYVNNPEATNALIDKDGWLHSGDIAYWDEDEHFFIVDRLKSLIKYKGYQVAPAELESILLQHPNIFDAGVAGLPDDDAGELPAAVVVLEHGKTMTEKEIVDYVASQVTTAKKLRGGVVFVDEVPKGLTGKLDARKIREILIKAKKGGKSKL

Clc1ccc([C@@H](OCCN2CCCCC2)c2ccccc2)cc1
Potency [1]: 12.6 µM (active)
activity change, negative = inhibition ([2]; at 17.2 µM (top of the series)): -74.4% (active)
outcome [3]: inactive
Potency [4]: > 20.6 µM (inactive)
Potency [5]: > 20.6 µM (inactive)
outcome [6]: inactive
activity change, negative = inhibition ([7]; at 25.7 µM (top of the series)): -2.71% (inactive)
max response [7, 20]: -5.28%
max response [7, 21]: -7.74%
Potency [8]: inactive
Potency [9]: inactive
Potency [10]: inactive
activity, negative = inhibition ([11]; at 12.8 µM (top of the series), parasite line A): -2.83% (inactive)
activity, negative = inhibition ([11]; at 12.8 µM (top of the series), parasite line B): -13.1% (inactive)
Potency [12]: inactive
Potency [13]: inactive
Potency [14]: inactive
Potency [15]: inactive

c1ccc2c(c1)[nH]c1cnccc12
outcome [16]: inactive
activity change, negative = inhibition ([2]; at 17.2 µM (top of the series)): 25.7% (inactive)
outcome [3]: inactive
activity change, negative = inhibition ([7]; at 57.5 µM (top of the series)): 0.155% (inactive)
max response [7, 20]: -9.28%
max response [7, 21]: -6.47%

C[C@H]1[C@@H](O)[C@@H](C)/C=C\C=CCC\C=C/C=C\C=C/C=C[C@@H](O[C@H]2O[C@@H](C)[C@@H](O)[C@@H](N)[C@@H]2O)C[C@@H]2O[C@@](O)(C[C@@H](O)[C@H]2C(=O)O)C[C@@H](O)[C@@H](O)CC[C@@H](O)C[C@@H](O)C[C@@H](O)CC(=O)O[C@H]1C
outcome [16]: inactive
activity change, negative = inhibition ([2]; at 17.2 µM (top of the series)): 1.26% (inactive)
outcome [3]: inactive
outcome [6]: inactive
Potency [17]: inactive
activity change, negative = inhibition ([7]; at 25.7 µM (top of the series)): -0.591% (inactive)
max response [7, 20]: 5.63%
max response [7, 21]: 6.3%

CNC(=O)N(C)c1nnc(C(C)(C)C)s1
outcome [16]: inactive
activity change, negative = inhibition ([2]; at 17.2 µM (top of the series)): -5.4% (inactive)
outcome [3]: inactive
Potency [18]: inactive
activity change, negative = inhibition ([7]; at 57.5 µM (top of the series)): 6.39% (inactive)
max response [7, 20]: 16.4%
max response [7, 21]: 25.2%

CN1Cc2c(ccc3c2OCO3)[C@@H]2[C@@H](O)Cc3cc4c(cc3[C@@H]21)OCO4
outcome [16]: inactive
Potency [1]: 2.51 µM (active) and 794 nM (active)
outcome [3]: inactive
Potency [4]: > 20.6 µM (inactive) and > 46 µM (inactive)
Potency [5]: > 20.6 µM (inactive) and > 46 µM (inactive)
Potency [17]: inactive
Potency [18]: inactive
activity change, negative = inhibition ([7]; at 25.7 µM (top of the series)): 0.247% (inactive)
max response [7, 20]: 0.16%
max response [7, 21]: -1.15%
Potency [19]: inactive

CO[C@H]1C=C2CCN(C)[C@@H]2[C@@H]2c3cc4c(cc3C(=O)O[C@H]21)OCO4
outcome [16]: inactive
activity change, negative = inhibition ([2]; at 17.2 µM (top of the series)): 8.91% (inactive)
outcome [3]: inactive
Potency [4]: > 20.6 µM (inactive)
Potency [5]: > 20.6 µM (inactive)
Potency [17]: inactive
activity change, negative = inhibition ([7]; at 25.7 µM (top of the series)): 0.781% (inactive)
max response [7, 20]: -13.3%
max response [7, 21]: -11.4%
Potency [19]: inactive

CC[C@H]1C(=O)OC[C@H]1Cc1cncn1C
outcome [16]: inactive
activity change, negative = inhibition ([2]; at 38 µM (top of the series)): 27.4% (inactive) and 31.8% (inactive)
outcome [3]: inactive
Potency [18]: inactive
activity change, negative = inhibition ([7]; at 25.7 µM (top of the series)): 0.358% (inactive)
max response [7, 20]: -8.31%
max response [7, 21]: -6.45%
Potency [19]: inactive

CC(C)N(CC[C@@](C(N)=O)(c1ccccc1)c1ccccn1)C(C)C
outcome [16]: inactive
Potency [1]: inactive
outcome [3]: inactive
outcome [6]: inactive
Potency [17]: inactive
Potency [18]: inactive
activity change, negative = inhibition ([7]; at 25.7 µM (top of the series)): 0.14% (inactive)
max response [7, 20]: -13.9%
max response [7, 21]: -14.1%
Potency [8]: inactive
Potency [19]: inactive
Potency [9]: inactive
Potency [10]: inactive
activity, negative = inhibition ([11]; at 28.7 µM (top of the series), parasite line A): 9.42% (inactive)
activity, negative = inhibition ([11]; at 28.7 µM (top of the series), parasite line B): 2.7% (inactive)
Potency [12]: inactive
Potency [13]: inactive
Potency [14]: inactive
Potency [15]: inactive

— PubChem BioAssay (NCATS)
